Test results as given in the supplement of paper PMC10849652.
About 7,900 targets were measured; listed, in parts, are those with a hit and a random draw of the rest. About 0.6% of all pairs of compound and target were hits.

How the values were obtained:
Experiment in all cases: log2 fold change, soluble protein after heating vs DMSO (PISA); higher = thermal stabilisation; K562 cells, 10 uM, 30 min; active = over 0.2 and 3.5 SD of the protein, either way, in both replicates (recomputed)
[1] = compound: CN1CCN(CCOc2cc(OC3CCOCC3)c3c(Nc4c(Cl)ccc5c4OCO5)ncnc3c2)CC1 [saracatinib]
In short: (§1)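 Aliquots of K562 cells (2×10^6 cells/mL) treated with 10 μM compound for 30 min were heated for 3 min over 48°C-58°C. After pooling and extraction in PBS with 0.5% NP-40 at 4°C, soluble protein from a 21,000xg, 90 min spin was quantified by TMTpro 16plex LC-MS/MS with channel sums equalised. Thermal stability is expressed against control samples, from duplicates, as a log2 fold change.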

[2] = compound: CN1CCN(c2nc(C3=C(c4c[nH]c5ccccc45)C(=O)NC3=O)c3ccccc3n2)CC1 [sotrastaurin]
In short: as §1

[3] = compound: CN1CC[C@H](c2c(O)cc(O)c3c(=O)cc(-c4ccccc4Cl)oc23)[C@H](O)C1 [alvocidib]
In short: as §1

[4] = compound: CN1CCc2c(c3ccccc3n2Cc2ccc(C(=O)NO)cc2)C1 [Tubastatin A]
In short: as §1

[5] = compound: CNC(=O)C1=CC=CC=C1NC2=NC(=NC=C2Cl)NC3=C(C=C(C=C3)N4CCOCC4)OC
In short: as §1

[6] = compound: CNC(=O)c1ccc(Nc2ncc(C(F)(F)F)c(NCc3nccnc3N(C)S(C)(=O)=O)n2)cc1 [defactinib]
In short: as §1

[7] = compound: CNCc1ccc(-c2[nH]c3cc(F)cc4c3c2CCNC4=O)cc1 [rucaparib]
In short: as §1

[8] = compound: CNc1nc(-c2ccc3c(N)n[nH]c3c2)cc(N2C[C@@H](C(=O)NC3CCCCC3)CC[C@H]2C)n1
In short: as §1

[9] = compound: COC(=O)N[C@@H](C)CNc1nccc(-c2cn(C(C)C)nc2-c2cc(Cl)cc(NS(C)(=O)=O)c2F)n1 [encorafenib]
In short: as §1

[10] = compound: COC(=O)[C@H](CCSC)NC(=O)C1=C(C=C(C=C1)NC[C@H](CS)N)C2=CC=CC=C2
In short: as §1

[11] = compound: COC1=CC=C(C=C1)CN2C=CC3=C2C=C(C=C3)C(=O)NO
In short: as §1

[12] = compound: CON(C)C(=O)N1N=C(c2cc(F)ccc2F)S[C@@]1(CCCN)c1ccccc1 [filanesib]
In short: as §1

[13] = compound: CO[C@H]1C[C@@H]2CC[C@@H](C)[C@@](O)(O2)C(=O)C(=O)N2CCCC[C@H]2C(=O)O[C@H]([C@H](C)C[C@@H]2CC[C@H](n3cnnn3)[C@H](OC)C2)CC(=O)[C@H](C)/C=C(\C)[C@@H](O)[C@@H](OC)C(=O)[C@H](C)C[C@H](C)/C=C/C=C/C=C/1C [zotarolimus]
In short: as §1

[14] = compound: COc1cc(C(=O)O)ccc1NC(=O)[C@@H]1N[C@@H](CC(C)(C)C)[C@](C#N)(c2ccc(Cl)cc2F)[C@H]1c1cccc(Cl)c1F [idasanutlin]
In short: as §1

[15] = compound: COc1cc(Nc2ncc3c(n2)-c2ccc(Cl)cc2C(c2c(F)cccc2OC)=NC3)ccc1C(=O)O [alisertib]
In short: as §1

[16] = compound: COc1cc2nc(-c3cc(F)ccc3O)nc(N[C@@H]3CNC[C@H]3C(C)(C)O)c2cc1OC
In short: as §1

[17] = compound: COc1cc2ncnc(Nc3ccc(F)c(Cl)c3)c2cc1OCCCN1CCOCC1 [gefitinib]
In short: as §1

[18] = compound: COc1cccc2cc(-c3nc([C@H]4CC[C@H](C(=O)O)CC4)n4ncnc(N)c34)[nH]c12
In short: as §1

[19] = compound: CS(=O)(=O)CCNCc1ccc(-c2ccc3ncnc(Nc4ccc(OCc5cccc(F)c5)c(Cl)c4)c3c2)o1 [lapatinib]
In short: as §1

[20] = compound: CS(=O)(=O)N1CCN(Cc2cc3nc(-c4cccc5[nH]ncc45)nc(N4CCOCC4)c3s2)CC1 [pictilisib]
In short: as §1

Measured: log2 fold change

ALDH6A1 (UniProt Q02252)
UniProt Q02252, sequence (Q02252 whole entry, looked up): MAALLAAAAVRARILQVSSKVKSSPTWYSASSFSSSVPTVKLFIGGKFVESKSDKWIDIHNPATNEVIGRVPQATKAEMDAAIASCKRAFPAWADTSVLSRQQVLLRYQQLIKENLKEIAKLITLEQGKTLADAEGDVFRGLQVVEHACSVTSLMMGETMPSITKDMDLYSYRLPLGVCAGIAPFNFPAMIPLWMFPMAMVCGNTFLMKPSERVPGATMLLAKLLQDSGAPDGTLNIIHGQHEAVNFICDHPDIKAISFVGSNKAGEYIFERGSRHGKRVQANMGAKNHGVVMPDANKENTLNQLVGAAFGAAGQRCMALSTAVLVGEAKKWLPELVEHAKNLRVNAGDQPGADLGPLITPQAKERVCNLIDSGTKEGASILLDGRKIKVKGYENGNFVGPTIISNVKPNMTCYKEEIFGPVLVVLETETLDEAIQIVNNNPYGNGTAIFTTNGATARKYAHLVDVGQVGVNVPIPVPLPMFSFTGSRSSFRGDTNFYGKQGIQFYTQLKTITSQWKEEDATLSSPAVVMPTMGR
inactive: [1] 0.031 | [2] 0.144 | [3] -0.098 | [4] 0.03 | [5] 0.021 | [6] -0.021 | [7] 0.021 | [8] -0.045 | [9] 0.024 | [10] -0.008 | [11] -0.128 | [12] -0.025 | [13] 0.024 | [14] -0.032 | [15] -0.09 | [16] 0.029 | [17] 0.04 | [18] 0.066 | [19] 0.02 | [20] 0.063

ARF4 (UniProt P18085)
UniProt P18085, sequence (P18085 whole entry, looked up): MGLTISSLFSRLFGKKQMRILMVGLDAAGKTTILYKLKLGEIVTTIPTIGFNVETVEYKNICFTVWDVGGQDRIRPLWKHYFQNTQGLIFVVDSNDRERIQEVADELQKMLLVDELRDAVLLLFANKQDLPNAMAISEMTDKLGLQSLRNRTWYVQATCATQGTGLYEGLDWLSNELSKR
inactive: [1] 0.052 | [2] 0.028 | [3] -0.005 | [4] 0.011 | [5] 0.028 | [6] -0.005 | [7] -0.051 | [8] -0.004 | [9] 0 | [10] -0.032 | [11] 0.007 | [12] -0.061 | [13] 0.006 | [14] -0.153 | [15] -0.023 | [16] 0.17 | [17] -0.005 | [18] 0.019 | [19] 0.037 | [20] 0.035

ALDH9A1 isoform 3 (UniProt P49189)
UniProt P49189, sequence (P49189 whole entry, looked up): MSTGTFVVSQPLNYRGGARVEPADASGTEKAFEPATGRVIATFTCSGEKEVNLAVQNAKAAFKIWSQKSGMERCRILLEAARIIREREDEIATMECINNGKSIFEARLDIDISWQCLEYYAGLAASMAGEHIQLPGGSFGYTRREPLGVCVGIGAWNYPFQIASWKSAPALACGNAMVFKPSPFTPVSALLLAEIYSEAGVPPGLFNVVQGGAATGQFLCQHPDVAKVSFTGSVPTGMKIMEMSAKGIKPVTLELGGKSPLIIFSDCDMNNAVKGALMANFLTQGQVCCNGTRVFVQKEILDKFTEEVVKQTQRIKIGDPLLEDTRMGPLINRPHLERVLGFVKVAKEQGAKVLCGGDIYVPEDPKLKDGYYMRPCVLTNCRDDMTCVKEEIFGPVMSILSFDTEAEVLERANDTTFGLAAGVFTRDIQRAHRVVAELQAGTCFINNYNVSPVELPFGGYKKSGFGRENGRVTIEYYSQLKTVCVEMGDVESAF
inactive: [1] -0.019 | [2] 0.01 | [3] -0.007 | [4] -0.024 | [5] 0.05 | [6] -0.024 | [7] -0.054 | [8] -0.009 | [9] -0.016 | [10] -0.005 | [11] -0.006 | [12] -0.04 | [13] 0.001 | [14] -0.006 | [15] 0.017 | [16] -0.01 | [17] -0.028 | [18] 0.041 | [19] -0.007 | [20] -0.002

ARGLU1 (UniProt Q9NWB6)
UniProt Q9NWB6, sequence (Q9NWB6 whole entry, looked up): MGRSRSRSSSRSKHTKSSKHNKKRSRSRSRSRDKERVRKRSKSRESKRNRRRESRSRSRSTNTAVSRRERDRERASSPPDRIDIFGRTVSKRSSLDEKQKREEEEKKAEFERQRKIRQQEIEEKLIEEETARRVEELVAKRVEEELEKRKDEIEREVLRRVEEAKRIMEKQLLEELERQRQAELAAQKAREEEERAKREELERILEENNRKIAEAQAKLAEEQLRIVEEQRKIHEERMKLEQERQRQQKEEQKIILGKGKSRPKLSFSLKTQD
inactive: [1] 0.016 | [2] 0.091 | [3] 0.014 | [4] 0.003 | [5] -0.365 | [6] -0.04 | [7] -0.026 | [8] -0.028 | [9] -0.006 | [10] 0.077 | [11] 0.066 | [12] 0.207 | [13] 0.025 | [14] 0.171 | [15] -0.13 | [16] 0.05 | [17] 0.212 | [18] 0.031 | [19] 0.062 | [20] -0.027

BRK1 isoform 2 (UniProt Q8WUW1)
UniProt Q8WUW1, sequence (Q8WUW1 whole entry, looked up): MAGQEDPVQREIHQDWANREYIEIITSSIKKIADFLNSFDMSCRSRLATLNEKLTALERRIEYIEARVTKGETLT
inactive: [1] 0.036 | [2] 0.007 | [3] -0.027 | [4] 0.037 | [5] -0.011 | [6] -0.074 | [7] -0.05 | [8] -0.03 | [9] -0.063 | [10] -0.018 | [11] 0.113 | [12] 0.127 | [13] -0.049 | [14] 0.031 | [15] -0.076 | [16] -0.07 | [17] 0.05 | [18] -0.041 | [19] -0.032 | [20] 0.018

AFG1L (UniProt Q8WV93)
UniProt Q8WV93, sequence (Q8WV93 whole entry, looked up): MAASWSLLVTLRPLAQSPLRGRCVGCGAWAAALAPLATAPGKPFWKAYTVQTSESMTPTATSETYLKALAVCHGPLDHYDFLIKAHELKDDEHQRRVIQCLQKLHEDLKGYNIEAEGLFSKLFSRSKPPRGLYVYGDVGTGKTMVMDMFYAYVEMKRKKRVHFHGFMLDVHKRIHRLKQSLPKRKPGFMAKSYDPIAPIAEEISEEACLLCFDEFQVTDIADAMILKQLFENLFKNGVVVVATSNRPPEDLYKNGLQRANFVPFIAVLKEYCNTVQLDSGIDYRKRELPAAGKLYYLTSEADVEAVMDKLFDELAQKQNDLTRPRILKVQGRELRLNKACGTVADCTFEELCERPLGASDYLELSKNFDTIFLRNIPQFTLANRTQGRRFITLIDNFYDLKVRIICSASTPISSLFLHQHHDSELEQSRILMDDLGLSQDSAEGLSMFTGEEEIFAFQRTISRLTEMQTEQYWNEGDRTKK
inactive: [1] -0.038 | [2] -0.075 | [3] -0.195 | [4] -0.204 | [5] -0.011 | [6] -0.131 | [7] -0.057 | [8] 0.002 | [9] 0.025 | [10] 0.088 | [11] -0.17 | [12] -0.239 | [13] 0.018 | [14] 0.016 | [15] -0.065 | [16] -0.18 | [17] -0.012 | [18] 0.107 | [19] 0.041

AP2M1 (UniProt Q96CW1)
UniProt Q96CW1, sequence (Q96CW1 whole entry, looked up): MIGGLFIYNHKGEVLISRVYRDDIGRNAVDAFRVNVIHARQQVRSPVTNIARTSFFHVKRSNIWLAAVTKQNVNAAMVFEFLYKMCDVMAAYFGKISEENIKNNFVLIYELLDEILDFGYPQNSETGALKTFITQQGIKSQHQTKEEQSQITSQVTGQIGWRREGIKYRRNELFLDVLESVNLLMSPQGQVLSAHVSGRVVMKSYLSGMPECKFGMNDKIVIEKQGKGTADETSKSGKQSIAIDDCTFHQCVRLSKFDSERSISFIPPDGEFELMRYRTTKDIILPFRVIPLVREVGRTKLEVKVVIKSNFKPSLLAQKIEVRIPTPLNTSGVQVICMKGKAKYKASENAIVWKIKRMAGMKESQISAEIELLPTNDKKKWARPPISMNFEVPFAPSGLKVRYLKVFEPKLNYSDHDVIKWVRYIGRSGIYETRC
inactive: [1] 0.032 | [2] 0.008 | [3] 0.017 | [4] 0.002 | [5] 0.005 | [6] 0.016 | [7] 0.026 | [8] 0.001 | [9] 0.008 | [10] -0.014 | [11] -0.008 | [12] 0.048 | [13] 0.017 | [14] -0.018 | [15] -0.06 | [16] 0.01 | [17] 0.032 | [18] 0.01 | [19] 0.014 | [20] -0.021

ATAD3A isoform 2 (UniProt Q9NVI7)
UniProt Q9NVI7, sequence (Q9NVI7 whole entry, looked up): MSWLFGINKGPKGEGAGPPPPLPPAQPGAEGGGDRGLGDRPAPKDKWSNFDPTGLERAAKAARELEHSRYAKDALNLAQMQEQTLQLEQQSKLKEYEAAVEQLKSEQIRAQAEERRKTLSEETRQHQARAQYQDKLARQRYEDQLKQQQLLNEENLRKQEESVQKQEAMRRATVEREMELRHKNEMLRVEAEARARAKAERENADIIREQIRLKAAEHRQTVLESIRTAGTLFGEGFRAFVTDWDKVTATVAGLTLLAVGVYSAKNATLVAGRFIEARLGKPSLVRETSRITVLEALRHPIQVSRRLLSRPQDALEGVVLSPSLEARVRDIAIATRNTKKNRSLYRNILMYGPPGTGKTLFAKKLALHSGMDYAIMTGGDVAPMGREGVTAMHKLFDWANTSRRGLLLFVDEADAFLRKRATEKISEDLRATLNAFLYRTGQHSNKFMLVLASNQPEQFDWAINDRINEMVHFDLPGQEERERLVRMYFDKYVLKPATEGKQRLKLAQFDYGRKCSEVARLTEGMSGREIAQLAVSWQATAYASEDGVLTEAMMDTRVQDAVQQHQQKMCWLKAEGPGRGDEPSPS
inactive: [1] 0.001 | [2] -0.053 | [3] 0.102 | [4] 0.04 | [5] -0.139 | [6] 0.05 | [7] 0.252 | [8] -0.017 | [9] 0.154 | [10] -0.046 | [11] -0.029 | [12] -0.005 | [13] -0.053 | [14] 0.073 | [15] -0.006 | [16] -0.116 | [17] -0.199 | [18] 0.001 | [19] -0.029 | [20] -0.185
